Bioassay records deposited in PubChem BioAssay by Sanford-Burnham Center for Chemical Genomics.
Hits are enriched below; roughly 4% of the tested compounds scored in any of these assays.
NALP3 yeast inh – NALP3 inflammasome inhibitors in reconstituted yeast, primary screen, luminescence, uHTS; Yeast reconstituted NLRP3/ASC/caspase-1, beta-gal luminescence, 24 h; inhibition, % at 10 µM; hit rate 0.39% among 330,000;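 active = inhibition of 50% or more; inactive = inhibition below 50%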;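 note: plate controls were induced DMSO wells for no effect and uninduced yeast grown without galactose for full effect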
TIM10 inh – growth inhibitors of isogenic TIM10 control yeast, primary screen, counter-screen for tim10-1 yeast inhibitor project, luminescence, uHTS; S. cerevisiae TIM10 strain growth, BacTiter-Glo luminescence, 24 h; inhibition, % at 10 µM; hit rate 1.4% among 330,000; AID 463195, 2010;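 active = inhibition of 40% or more at the single tested concentration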;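 note: wild-type TIM10 isogenic control strain grown at permissive 25 °C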
tim10-1 inh – growth inhibitors of tim10-1 mutant yeast, primary screen, luminescence, uHTS | S. cerevisiae tim10-1 ts strain growth, BacTiter-Glo, 24 h | inhibition, % at 20 µM | hit rate 2.2% among 330,000;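 active = inhibition of at least 40%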;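 note: mutant grown at 25 °C; 0% = DMSO wells with yeast and 100% = wells holding no yeast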
tim23-1 inh – growth inhibitors of tim23-1 mutant yeast, primary screen, luminescence, uHTS; S. cerevisiae tim23-1 growth, BacTiter-Glo luminescence, 24 h; inhibition, % at 20 µM; hit rate 1.3% among 330,000;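 active = growth inhibition of the mutant yeast at or above 50%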;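 note: temperature-sensitive mutant grown at 25 °C; plate controls were DMSO-treated mutant yeast for no effect and medium wells lacking yeast for full effect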
NALP1 inh – NALP1 inflammasome inhibitors in reconstituted yeast, colorimetric, S. cerevisiae, triplicate retest. S. cerevisiae NALP1/ASC/caspase-1 growth, X-gal OD620, 72 h. inhibition, % at 10 µM. hit rate 0.61% among 280,000. AID 2071, 2009; in the data active = inhibition mostly above about 24%, no sharp cut-off; inactive = mostly below about 32%
tim10-1 conf – growth inhibitors of tim10-1 mutant yeast, confirmation, single concentration, luminescence, S. cerevisiae. shares compounds with tim10-1 inh. S. cerevisiae tim10-1 ts strain growth, BacTiter-Glo, 24 h. inhibition, % at 20 µM. hit rate 56% among 7,400;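 active = inhibition of yeast growth at or above a set limit in either of two repeat tests at 20 µM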;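 note: tim10-1 mutant grown at permissive 25 °C to find synthetic lethal compounds; 0% = DMSO yeast wells and 100% = medium wells without yeast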
* marks the source's active call; other numbers are inactive results; . = not tested or not shown.

SMILES	NALP3 yeast inh	TIM10 inh	tim10-1 inh	tim23-1 inh	NALP1 inh	tim10-1 conf
CC(=O)Cc1cc(O)c2ccccc2c1OC(=O)c1ccccc1	2	27	43*	48	3	38*
O=C(CSc1nc2ccccc2o1)c1cc2ccccc2oc1=O	8	0	4	38	8	.
COCCNc1cc(C)nc2cc(-c3ccc(C)cc3)nn12	20	12	25	28	13	.
CC(=O)Oc1c(C)cc(Cl)cc1C(=O)Nc1ccc([N+](=O)[O-])cc1Cl	36	31	19	12	25	.
CCc1cc2c(NCc3ccccc3)nc(C)nc2s1	-11	24	48*	43	1	24
O=C(c1cn(-c2ccccc2)nc1-c1ccncc1)n1nnc2ccccc21	-3	27	53*	40	.	39*
O=C(COC(=O)CCCN=C1NS(=O)(=O)c2ccccc21)NC(=O)NC1CCCC1	-9	-11	1	2	21	.
O=c1[nH]c(N/N=C\c2ccc3c(c2)OCO3)nc2ccccc12	0	19	40*	17	16	22
Cc1cccc(C(=O)OCCN2CCOCC2)c1	1	-9	-17	-6	22	.
COc1ccc(-n2sc3c(c2=S)-c2cc(OC)ccc2NC3(C)C)cc1	14	5	23	33	28	.
CC(=O)Nc1ccccc1OCC(=O)c1cc(C)n(Cc2cccs2)c1C	-8	16	48*	19	7	19
O=C1/C(=C/c2cccnc2)Oc2cc(OS(=O)(=O)c3ccccc3)ccc21	10	27	31	30	37	.
COc1ccc(S(=O)(=O)N2CCC3(CC2)OCCN3S(=O)(=O)c2ccc(OC)cc2)cc1	1	12	-6	7	.	.
CCCCc1ccc(NS(=O)(=O)c2cccc(C(=O)N3CCNC(=O)C3)c2)cc1	17	-2	-7	-8	.	.
CC(NCc1ccc(S(N)(=O)=O)cc1)C(=O)N1c2ccccc2CC1C (stereo not given)	12	-16	11	12	.	.
Cc1nc(-c2ccccn2)sc1C(=O)Nc1ccc(Cl)c(Cl)c1	18	35	47*	-3	8	29*
COc1ccc(/C=C2\Oc3ccccc3C2=O)cc1	45	0	-5	31	.	.
Cc1noc(C)c1C(=O)OCC(=O)NCc1ccc(Cl)cc1	18	-5	-1	-6	.	.
CC(=O)NS(=O)(=O)c1ccc(Nc2ccc([N+](=O)[O-])c3nonc23)cc1	23	16	8	10	.	.
O=c1[nH]c(CN2CCN(S(=O)(=O)c3ccc(Cl)cc3)CC2)nc2cc(Cl)ccc12	31	23	48*	38	24	31*
COc1ccc(/C=C2/SC(=O)NC2=O)cc1	32	38	39	39	13	.
COC(=O)c1ccsc1NS(=O)(=O)c1ccccc1	-16	30	37	35	10	.
OCC1(Cc2ccccc2)CCN(Cc2cnc(-c3ccc(Cl)cc3)nc2)CC1	16	35	47*	20	4	19
C=CCn1cc(-c2ccc(Cl)cc2)cc(C#N)c1=O	0	11	13	2	11	.
Cc1[nH][nH]c(=O)c1C(c1c(C)[nH][nH]c1=O)c1cn(Cc2cccc3ccccc23)c2ccccc12	11	10	48*	49	19	33*
SMILES	NALP3 yeast inh	TIM10 inh	tim10-1 inh	tim23-1 inh	NALP1 inh	tim10-1 conf
CC(=O)C1=C(C)OC(N)=C(C#N)C1c1cc2cccc(C)c2nc1Cl (stereo not given)	28	20	46*	32	6	25
O=C(/C=C\Nc1ccc2c(c1)OCO2)c1ccc2c(c1)OCO2	18	-13	-19	-1	8	.
CCn1c(SCC(=O)Nc2nc(C)c(C(=O)OC)s2)nnc1C(C)C	7	14	9	13	-20	.
CCC(=O)c1ccc(N2CCCC2)c(F)c1	31	8	6	8	3	.
CC(C)c1ccc(NC(=S)N2CCN(S(=O)(=O)c3ccccc3)CC2)cc1	20	15	41*	28	5	27
CCN(CC)c1ncnc2c1sc1nc(C)cc(C)c12	20	9	43*	24	-3	19
CCOc1ccccc1NC(=O)C1CCN(C(=O)Cc2ccccc2)CC1	-5	-1	6	10	6	.
N/C(=N\OC(=O)Cc1ccc([N+](=O)[O-])cc1)c1cccc(Br)c1	5	13	58*	24	-1	50*
COc1ccc(NC(C)(C)c2nnnn2-c2c(C)cccc2C)cc1	-9	23	40*	38	4	32*
CCOC(=O)c1c(C)[nH]c(N=Nc2cccc(OC)c2)c1C	25	30	28	24	5	.
Nc1cc(-c2cccc(Br)c2)nn1Cc1ccccc1	20	18	46*	34	45	18
CCCn1c2ccccc2c2cnn(CC(=O)NCCCN3CCN(c4ccccc4)CC3)c(=O)c21	3	-54	14	-16	24	.
O=C(Nc1ccccc1F)c1ccc2c(c1)CCN2S(=O)(=O)c1ccccc1	1	23	40*	36	20	16
Cc1cc2nc(/C=C/c3nc4cc(C)c(C)cc4[nH]3)[nH]c2cc1C	.	.	.	.	9	.
Cc1noc(/C=C/c2ccccc2F)c1S(=O)(=O)N1CCC(C(=O)N2CCN(C)CC2)CC1	16	8	40*	34	12	16
O=C(c1cccc(Cl)c1)N1CCCc2ccccc21	40	-4	18	10	5	.
CC(C)(C)c1ccc(S(=O)(=O)CC(O)CSc2nc3c(cc2C#N)CCCC3)cc1 (stereo not given)	5	37	40*	7	1	25
COc1ccc(C(=O)NCCn2ccc3ccccc32)cc1	31	3	-11	26	10	.
COc1cccc2sc(N(CCCN(C)C)C(=O)c3ccc(S(=O)(=O)N4CCc5ccccc5C4)cc3)nc12	12	8	26	1	14	.
CC(=O)c1cccc(NC(=O)c2cc(Cl)sc2Cl)c1	-9	23	42*	25	18	20
CC1=C(C(=O)N2CCc3ccccc32)C2(CCC(C)CC2)OC1=O (stereo not given)	-7	22	48*	28	-1	33*
COc1cc(CN2CCN(CCCc3ccccc3)C(CCO)C2)cc(OC)c1O (stereo not given)	18	-14	7	13	-13	.
CCCN(C(=O)Cn1nc(C)c([N+](=O)[O-])c1C)c1c(N)n(Cc2ccccc2)c(=O)[nH]c1=O	9	-8	-10	-3	.	.
